Experimental data published in the supplement of paper PMC6607015.
Structures can show the parent of a compound that is named as a salt.

Assays:
Conditions in all cases: compound concentration in added solution (µM; 5 µl added to 20 µl cells): 10; 18 h
A431 [1] = assay: LBPA endosome anti-LBPA integrated intensity (sum per cell), Z-score; higher = more LBPA staining
Procedure, shortened: (§1)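 Per-cell integrated LBPA or filipin intensity, whole-cell or within LBPA endosomes, is expressed as Z-scores normalised in AcuityXpress. HeLa MZ or A431 cells, 3,500 per well in 20 µl, sat on 5 µl of 10 µM compound solution in duplicate 384-well imaging plates for 18 h. They were then fixed in 4% PFA, stained, imaged in four 20× fields per well and segmented using MetaXpress.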

HeLa MZ [2] = assay: as above
Procedure, shortened: as §1

A431 [3] = assay: whole-cell filipin (free cholesterol) integrated intensity, Z-score; higher = more cholesterol staining
Procedure, shortened: as §1

HeLa MZ [4] = assay: as above
Procedure, shortened: as §1

A431 [5] = assay: filipin (cholesterol) integrated intensity within LBPA endosomes, Z-score; higher = more cholesterol in LBPA endosomes
Procedure, shortened: as §1

HeLa MZ [6] = assay: as above
Procedure, shortened: as §1

| SMILES | LBPA endosome anti-LBPA integrated intensity (z-score) (A431 [1]) | LBPA endosome anti-LBPA integrated intensity (z-score) (HeLa MZ [2]) | whole-cell filipin (z-score) (A431 [3]) | whole-cell filipin (z-score) (HeLa MZ [4]) | filipin (z-score) (A431 [5]) | filipin (z-score) (HeLa MZ [6]) |
| --- | --- | --- | --- | --- | --- | --- |
| O=C(O)CCNC(=O)c1ccc(/N=N/c2ccc(O)c(C(=O)O)c2)cc1 [Balsalazide Sodium] | -0.394 | -0.755 | -0.213 | 0.475 | -0.386 | -0.346 |
| CC(C(=O)O)c1ccc2c(c1)Cc1cccnc1O2 (centres undefined) [Pranoprofen] | -0.52 | -0.228 | -0.251 | -0.607 | -0.527 | -0.553 |
| CCN(CC)CCNC(=O)c1cc(S(C)(=O)=O)ccc1OC [Tiapride hydrochloride] | -0.48 | 0.333 | -0.576 | -0.522 | -0.565 | -0.513 |
| COc1cc(C)nc(-n2nc(C)cc2OC)n1 [Epirizole] | -0.401 | -0.156 | -0.543 | -1.08 | -0.458 | -0.525 |
| CN(C)CCOC(c1ccc(Cl)cc1)c1ccccn1 (centres undefined) [Carbinoxamine maleate salt] | -0.697 | -0.856 | -0.5 | -0.502 | -0.442 | -0.169 |
| CCOc1ccc(Cc2nccc3cc(OCC)c(OCC)cc23)cc1OCC [Ethaverine hydrochloride] | 0.203 | 2.53 | 0.476 | 0.57 | -0.238 | 0.366 |
| CN(C)CCN(Cc1ccc(Cl)cc1)c1ccccn1 [Chloropyramine hydrochloride] | 0.629 | 4.98 | 1.63 | 5.51 | 1.05 | 1.3 |
| CCC[C@H](N[C@@H](C)C(=O)N1[C@H](C(=O)O)C[C@@H]2CCCC[C@@H]21)C(=O)OCC [Perindopril] | -0.273 | -0.885 | 0.0463 | -0.4 | -0.305 | -0.603 |
| NC[C@@H]1O[C@H](O[C@H]2[C@@H](O)[C@H](O[C@@H]3[C@@H](O)[C@H](N)C[C@H](N)[C@H]3O[C@H]3O[C@H](CO)[C@@H](O)[C@H](O)[C@H]3N)O[C@@H]2CO)[C@H](N)[C@@H](O)[C@@H]1O [Paromomycin sulfate] | -0.396 | -0.465 | -0.35 | -0.208 | -0.425 | -0.447 |
| C#C[C@]1(OC(C)=O)CC[C@H]2[C@@H]3CCC4=C[C@@H](OC(C)=O)CC[C@@H]4[C@H]3CC[C@@]21C [Ethynodiol diacetate] | -0.254 | 0.88 | 0.227 | 0.371 | -0.191 | -0.00334 |
| CCC1NC(=O)c2cc(S(N)(=O)=O)c(Cl)cc2N1 (centres undefined) [Quinethazone] | -0.328 | -1.04 | 0.366 | 0.147 | -0.404 | -0.386 |
| CCCCCCCCNC(C)C(O)c1ccc(SC(C)C)cc1 (centres undefined) [Suloctidil] | 2.96 | -0.389 | 1.67 | 1.53 | 3.3 | 3.27 |
| COc1ccc(-c2cc(=O)c3c(O)cc(O[C@@H]4O[C@H](CO[C@@H]5O[C@@H](C)[C@H](O)[C@@H](O)[C@H]5O)[C@@H](O)[C@H](O)[C@H]4O)cc3o2)cc1O [Diosmin] | -0.501 | -0.4 | -0.678 | -0.378 | -0.518 | -0.715 |
| CN1CCN(C(c2ccccc2)c2ccc(Cl)cc2)CC1 (centres undefined) [Chlorcyclizine hydrochloride] | 1.56 | 0.74 | 1.78 | -0.254 | 1.24 | 0.687 |
| Clc1ccc(COC(Cn2ccnc2)c2ccc(Cl)cc2Cl)cc1 (centres undefined) [Econazole nitrate] | 0.0817 | 1.63 | 0.484 | 0.898 | -0.0604 | 0.606 |
| CN(C)CCCOc1nn(Cc2ccccc2)c2ccccc12 [Benzydamine hydrochloride] | 1.07 | 2.25 | 1.71 | -0.196 | 1.63 | 0.942 |
| COc1cc(NS(=O)(=O)c2ccc(N)cc2)ncn1 [Sulfamonomethoxine] | -0.448 | 0.107 | -0.452 | 0.0403 | -0.378 | -0.344 |
| C[C@]12CC[C@@H]3c4ccc(O)cc4CC[C@H]3[C@@H]1CC[C@@H]2O [Estradiol-17 beta] | -0.253 | 0.492 | -0.4 | -1.01 | -0.426 | -0.515 |
| CC(C(=O)O)c1cccc(Oc2ccccc2)c1 (centres undefined) [Fenoprofen calcium salt dihydrate] | -0.519 | -0.608 | -0.389 | -0.428 | -0.476 | -0.491 |
